The values that follow come from ChEMBL document CHEMBL1961873, “Compounds: GSK PKIS; Assays: Nanosyn kinase panel” (2012).

The target in experiment [1] is RAC-alpha serine/threonine-protein kinase (Homo sapiens) (UniProt P31749). The note with it: at 0.1 µM.
Experiment [2] shares this target. The conditions noted are these: at 1 µM.
Experiment [3] concerns the target RAC-beta serine/threonine-protein kinase (Homo sapiens) (UniProt P31751). The note with it: at 0.1 µM.
Experiment [4] shares this target. The conditions noted are these: at 1 µM.
Experiment [5] has as its target RAC-gamma serine/threonine-protein kinase (Homo sapiens) (UniProt Q9Y243). The conditions noted are these: at 0.1 µM.
Experiment [6] shares this target. The conditions noted are these: at 1 µM.
In experiment [7] the target is G protein-coupled receptor kinase 6 (Homo sapiens) (UniProt P43250). The note with it: at 0.1 µM.
The target is the same in experiment [8]. The conditions noted are these: at 1 µM.
Experiment [9] addresses T1, Rhodopsin kinase GRK7 (Homo sapiens) (UniProt Q8WTQ7).
T1 sequence (whole entry): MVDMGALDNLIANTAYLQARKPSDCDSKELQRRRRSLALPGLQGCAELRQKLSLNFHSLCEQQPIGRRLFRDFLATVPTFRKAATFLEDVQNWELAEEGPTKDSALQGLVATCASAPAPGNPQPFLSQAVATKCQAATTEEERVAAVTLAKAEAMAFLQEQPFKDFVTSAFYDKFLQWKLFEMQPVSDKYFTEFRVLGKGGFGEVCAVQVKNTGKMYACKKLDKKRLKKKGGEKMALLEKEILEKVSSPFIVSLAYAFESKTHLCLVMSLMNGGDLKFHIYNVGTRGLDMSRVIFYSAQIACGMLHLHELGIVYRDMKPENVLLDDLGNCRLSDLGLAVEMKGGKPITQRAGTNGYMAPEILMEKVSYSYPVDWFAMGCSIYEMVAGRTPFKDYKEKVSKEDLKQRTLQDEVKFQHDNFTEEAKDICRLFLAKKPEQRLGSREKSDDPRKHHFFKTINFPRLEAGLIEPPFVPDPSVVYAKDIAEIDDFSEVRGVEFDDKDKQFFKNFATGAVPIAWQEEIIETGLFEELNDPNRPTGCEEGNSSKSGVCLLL
The note with it: at 0.1 µM.

Experiment [10] has as its target T1, Rhodopsin kinase GRK7 (Homo sapiens). The note with it: at 1 µM.
Experiment [11] has as its target Serine/threonine-protein kinase MRCK alpha (Homo sapiens) (UniProt Q5VT25). The note with it: at 0.1 µM.
Experiment [12] shares this target. The conditions noted are these: at 1 µM.
For experiment [13], the target named is Serine/threonine-protein kinase MRCK beta (Homo sapiens) (UniProt Q9Y5S2). The conditions noted are these: at 0.1 µM.
The target is the same in experiment [14]. The conditions noted are these: at 1 µM.
For experiment [15], the target named is Ribosomal protein S6 kinase alpha-5 (Homo sapiens) (UniProt O75582). The conditions noted are these: at 0.1 µM.
Experiment [16] shares this target. The note with it: at 1 µM.
Experiment [17] concerns the target Ribosomal protein S6 kinase alpha-4 (Homo sapiens) (UniProt O75676). The note with it: at 0.1 µM.
Experiment [18] has the same target. The note with it: at 1 µM.
In experiment [19] the target is Ribosomal protein S6 kinase beta-1 (Homo sapiens) (UniProt P23443). The conditions noted are these: at 0.1 µM.
The target is the same in experiment [20]. The note with it: at 1 µM.

Sequence of Serine/threonine-protein kinase MRCK alpha (Homo sapiens) (Q5VT25 whole entry): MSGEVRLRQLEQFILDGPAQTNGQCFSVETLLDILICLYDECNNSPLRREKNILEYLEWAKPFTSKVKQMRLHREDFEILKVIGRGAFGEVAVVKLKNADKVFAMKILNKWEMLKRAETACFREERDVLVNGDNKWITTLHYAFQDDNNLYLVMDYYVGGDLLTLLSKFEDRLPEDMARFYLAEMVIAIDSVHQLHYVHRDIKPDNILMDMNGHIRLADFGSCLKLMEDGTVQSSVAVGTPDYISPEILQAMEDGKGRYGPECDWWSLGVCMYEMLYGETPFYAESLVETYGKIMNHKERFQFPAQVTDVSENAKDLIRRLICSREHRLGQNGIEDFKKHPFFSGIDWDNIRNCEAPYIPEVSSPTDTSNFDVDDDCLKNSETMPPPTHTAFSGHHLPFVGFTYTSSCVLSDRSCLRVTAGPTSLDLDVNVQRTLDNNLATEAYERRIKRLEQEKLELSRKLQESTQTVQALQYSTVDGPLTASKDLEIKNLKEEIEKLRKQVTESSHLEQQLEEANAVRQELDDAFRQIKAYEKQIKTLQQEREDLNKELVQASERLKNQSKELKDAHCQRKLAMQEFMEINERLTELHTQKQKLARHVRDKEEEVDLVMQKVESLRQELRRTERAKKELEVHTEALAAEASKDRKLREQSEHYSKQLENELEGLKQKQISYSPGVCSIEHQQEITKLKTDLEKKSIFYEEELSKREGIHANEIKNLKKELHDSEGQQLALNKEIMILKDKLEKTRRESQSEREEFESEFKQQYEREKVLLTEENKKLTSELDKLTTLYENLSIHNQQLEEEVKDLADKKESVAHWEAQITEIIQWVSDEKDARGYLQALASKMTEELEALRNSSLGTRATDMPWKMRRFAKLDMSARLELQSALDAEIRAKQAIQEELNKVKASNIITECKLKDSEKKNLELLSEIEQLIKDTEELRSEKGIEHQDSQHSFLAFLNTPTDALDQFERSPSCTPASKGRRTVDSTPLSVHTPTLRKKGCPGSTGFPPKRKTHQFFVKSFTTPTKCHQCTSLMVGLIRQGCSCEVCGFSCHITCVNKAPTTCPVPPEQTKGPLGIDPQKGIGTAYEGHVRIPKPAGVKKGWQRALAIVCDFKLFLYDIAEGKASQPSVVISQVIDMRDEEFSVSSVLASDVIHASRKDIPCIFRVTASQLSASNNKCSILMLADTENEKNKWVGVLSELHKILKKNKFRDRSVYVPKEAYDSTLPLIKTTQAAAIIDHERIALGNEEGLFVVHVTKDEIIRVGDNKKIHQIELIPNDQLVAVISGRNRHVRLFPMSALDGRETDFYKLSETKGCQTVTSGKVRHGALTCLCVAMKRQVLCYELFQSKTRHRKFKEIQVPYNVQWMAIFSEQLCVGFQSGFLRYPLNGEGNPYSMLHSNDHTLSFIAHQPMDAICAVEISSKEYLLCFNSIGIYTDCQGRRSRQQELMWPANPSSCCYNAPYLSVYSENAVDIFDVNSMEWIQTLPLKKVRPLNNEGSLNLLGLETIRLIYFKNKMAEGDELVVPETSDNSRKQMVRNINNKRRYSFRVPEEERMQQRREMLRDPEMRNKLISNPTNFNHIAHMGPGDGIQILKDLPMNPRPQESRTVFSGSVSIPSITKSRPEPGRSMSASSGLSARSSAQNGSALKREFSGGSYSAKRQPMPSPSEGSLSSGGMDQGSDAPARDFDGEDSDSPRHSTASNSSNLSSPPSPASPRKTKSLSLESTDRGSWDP
Sequence of RAC-gamma serine/threonine-protein kinase (Homo sapiens) (Q9Y243 whole entry): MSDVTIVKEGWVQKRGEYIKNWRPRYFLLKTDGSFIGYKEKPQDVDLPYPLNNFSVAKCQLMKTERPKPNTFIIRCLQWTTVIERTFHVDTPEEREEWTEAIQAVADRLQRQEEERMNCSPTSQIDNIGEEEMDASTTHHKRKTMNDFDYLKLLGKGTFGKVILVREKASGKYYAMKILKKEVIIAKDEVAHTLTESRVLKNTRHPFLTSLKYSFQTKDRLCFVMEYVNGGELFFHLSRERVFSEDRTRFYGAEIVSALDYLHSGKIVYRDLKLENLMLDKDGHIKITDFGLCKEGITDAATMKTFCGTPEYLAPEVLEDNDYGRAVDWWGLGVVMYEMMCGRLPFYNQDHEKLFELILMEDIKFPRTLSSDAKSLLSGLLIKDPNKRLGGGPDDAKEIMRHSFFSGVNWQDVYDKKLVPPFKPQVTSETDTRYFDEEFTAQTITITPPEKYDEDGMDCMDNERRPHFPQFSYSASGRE
Sequence of RAC-alpha serine/threonine-protein kinase (Homo sapiens) (P31749 whole entry): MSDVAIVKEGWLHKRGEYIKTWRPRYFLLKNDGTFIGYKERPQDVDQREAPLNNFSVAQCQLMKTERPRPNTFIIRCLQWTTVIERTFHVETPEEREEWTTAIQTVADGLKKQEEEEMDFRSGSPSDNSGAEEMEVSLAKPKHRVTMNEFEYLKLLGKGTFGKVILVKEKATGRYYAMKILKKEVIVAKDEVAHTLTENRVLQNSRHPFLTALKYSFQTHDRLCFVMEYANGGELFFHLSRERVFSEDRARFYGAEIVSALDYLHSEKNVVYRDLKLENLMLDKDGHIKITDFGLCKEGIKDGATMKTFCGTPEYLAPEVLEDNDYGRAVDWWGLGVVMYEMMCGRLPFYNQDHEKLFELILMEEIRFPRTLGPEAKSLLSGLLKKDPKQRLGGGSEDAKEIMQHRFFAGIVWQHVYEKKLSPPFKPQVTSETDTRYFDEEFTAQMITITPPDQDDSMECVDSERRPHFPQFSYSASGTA
Sequence of Ribosomal protein S6 kinase alpha-4 (Homo sapiens) (O75676 whole entry, looked up): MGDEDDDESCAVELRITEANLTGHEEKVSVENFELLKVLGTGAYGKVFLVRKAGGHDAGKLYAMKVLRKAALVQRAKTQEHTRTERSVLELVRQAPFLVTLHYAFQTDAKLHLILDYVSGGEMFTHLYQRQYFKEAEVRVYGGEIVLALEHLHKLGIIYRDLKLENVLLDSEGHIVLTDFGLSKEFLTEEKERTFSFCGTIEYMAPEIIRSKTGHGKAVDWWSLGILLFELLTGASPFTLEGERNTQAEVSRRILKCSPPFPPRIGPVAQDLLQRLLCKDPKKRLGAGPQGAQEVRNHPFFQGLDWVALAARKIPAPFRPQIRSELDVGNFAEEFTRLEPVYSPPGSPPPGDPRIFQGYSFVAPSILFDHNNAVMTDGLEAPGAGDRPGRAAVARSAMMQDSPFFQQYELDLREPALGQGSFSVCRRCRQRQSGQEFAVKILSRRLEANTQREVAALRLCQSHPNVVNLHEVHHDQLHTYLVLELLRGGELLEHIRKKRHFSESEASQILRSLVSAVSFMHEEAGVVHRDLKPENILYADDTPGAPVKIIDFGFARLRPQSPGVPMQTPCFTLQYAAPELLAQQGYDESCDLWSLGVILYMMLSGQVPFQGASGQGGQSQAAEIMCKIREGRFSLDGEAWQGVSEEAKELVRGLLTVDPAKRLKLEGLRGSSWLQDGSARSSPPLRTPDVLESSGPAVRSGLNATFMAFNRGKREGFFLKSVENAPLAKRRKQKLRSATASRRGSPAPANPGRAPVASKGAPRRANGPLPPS
Sequence of Ribosomal protein S6 kinase beta-1 (Homo sapiens) (P23443 whole entry, looked up): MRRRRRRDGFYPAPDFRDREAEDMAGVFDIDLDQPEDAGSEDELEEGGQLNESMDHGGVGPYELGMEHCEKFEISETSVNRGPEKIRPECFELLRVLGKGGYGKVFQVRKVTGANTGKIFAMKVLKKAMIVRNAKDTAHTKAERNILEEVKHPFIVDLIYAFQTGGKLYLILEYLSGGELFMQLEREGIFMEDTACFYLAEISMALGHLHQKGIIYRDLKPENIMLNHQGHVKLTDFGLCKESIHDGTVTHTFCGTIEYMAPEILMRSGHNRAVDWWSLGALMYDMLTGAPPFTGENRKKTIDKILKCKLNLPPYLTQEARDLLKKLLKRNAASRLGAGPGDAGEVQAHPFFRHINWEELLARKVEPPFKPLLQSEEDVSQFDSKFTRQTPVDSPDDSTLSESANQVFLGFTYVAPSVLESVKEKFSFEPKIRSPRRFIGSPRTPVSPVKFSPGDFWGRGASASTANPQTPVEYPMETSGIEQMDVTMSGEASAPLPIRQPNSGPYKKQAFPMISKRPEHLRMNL
Sequence of G protein-coupled receptor kinase 6 (Homo sapiens) (P43250 whole entry, looked up): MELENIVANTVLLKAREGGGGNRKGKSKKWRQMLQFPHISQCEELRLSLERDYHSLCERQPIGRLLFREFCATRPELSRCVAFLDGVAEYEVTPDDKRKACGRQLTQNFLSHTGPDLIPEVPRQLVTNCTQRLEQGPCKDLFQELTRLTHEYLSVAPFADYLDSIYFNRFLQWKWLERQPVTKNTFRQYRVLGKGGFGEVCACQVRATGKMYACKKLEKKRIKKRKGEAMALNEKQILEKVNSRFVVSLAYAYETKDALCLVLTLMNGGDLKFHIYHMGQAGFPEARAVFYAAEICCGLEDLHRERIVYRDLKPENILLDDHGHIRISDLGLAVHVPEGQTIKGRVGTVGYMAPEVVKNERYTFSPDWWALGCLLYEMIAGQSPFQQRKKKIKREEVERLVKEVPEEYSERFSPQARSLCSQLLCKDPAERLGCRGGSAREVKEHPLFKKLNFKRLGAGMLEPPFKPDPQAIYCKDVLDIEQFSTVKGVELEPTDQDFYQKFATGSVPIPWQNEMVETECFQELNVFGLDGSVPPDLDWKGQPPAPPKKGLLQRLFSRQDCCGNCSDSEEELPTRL
Sequence of RAC-beta serine/threonine-protein kinase (Homo sapiens) (P31751 whole entry): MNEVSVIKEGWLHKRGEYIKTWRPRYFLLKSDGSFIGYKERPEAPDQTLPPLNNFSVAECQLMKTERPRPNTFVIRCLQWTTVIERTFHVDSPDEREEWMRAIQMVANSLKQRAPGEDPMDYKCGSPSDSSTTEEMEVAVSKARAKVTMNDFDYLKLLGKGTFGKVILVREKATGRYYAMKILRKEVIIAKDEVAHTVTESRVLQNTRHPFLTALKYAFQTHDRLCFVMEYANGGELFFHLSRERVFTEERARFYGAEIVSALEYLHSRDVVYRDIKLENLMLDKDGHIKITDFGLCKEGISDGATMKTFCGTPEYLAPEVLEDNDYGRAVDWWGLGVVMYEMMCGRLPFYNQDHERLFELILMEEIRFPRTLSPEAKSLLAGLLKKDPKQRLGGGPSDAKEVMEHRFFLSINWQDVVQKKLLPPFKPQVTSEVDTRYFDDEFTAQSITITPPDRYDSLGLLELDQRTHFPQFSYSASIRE

The term inhibition denotes the drop in the measured response relative to a control, in per cent. Consider `Nc1nc(-c2ccccn2)c(-c2ccc3ncccc3n2)s1`, for which the inhibition in experiment [1] was determined as 0.97%; in [2], 0.96%; in experiment [3], 1.1%; in [4] it was 1.5%; in [5], 1.6%; in experiment [6], 1.17%. Further, the inhibition in experiment [7] was 5.73%; in experiment [8], 1.87%; in [9], 1.26%; in [10] it was -0.58%; in [11], 0.29%; in [12], -0.21%. Further, the inhibition in [13] is -1.45%; in experiment [14], 0.91%; in experiment [15], 2.65%; in experiment [16], 4.51%; in experiment [17], 1.3%; in [18], 3.24%. For the same compound, the inhibition amounted to 0.7% in [19] and 1.17% in [20].
As to `COc1cc(C=NNc2ncnc3c2cnn3-c2ccccc2)ccc1O`, the inhibition in experiment [1] was 0.7%; in [2], -1.12%; in experiment [3] it was 2.4%; in experiment [4], -2.91%; in experiment [5], 1.08%; in experiment [6], -1.19%. The inhibition in [7] was 1.52%; in [8] it was -6.34%; in experiment [9], -0.04%; in experiment [10], -4.38%; in experiment [11] it was 0.09%; in [12], 3.38%. Also, the inhibition is 1.02% in experiment [13]; 2.48% in experiment [14]; -3.81% in experiment [15]; -1.13% in experiment [16]; 1.6% in [17]; 4.55% in experiment [18]. Besides, the inhibition in experiment [19] worked out at 2.72%; in experiment [20], 10.3%.
Take `COc1ccccc1Nc1ncc(-c2ccccc2)o1`: the inhibition in [1] came out at 1.37%; in experiment [2] it was 1.71%; in experiment [3], 0.6%; in experiment [4], 2.82%; in experiment [5] it was 0.12%; in experiment [6], 3.9%. Besides, the inhibition in experiment [7] was 2.46%; in [8], 3.95%; in [9], 10.1%; in [10] it was 2.31%; in experiment [11] it was -5.48%; in experiment [12], -2.78%. The inhibition in experiment [13] is 0.73%; in [14], 0.66%; in experiment [15], -3.3%; in [16], -5.77%; in [17], 4.65%; in [18], 2.42%. Further, the inhibition in [19] was found to be 1.36%; in experiment [20], 2.44%.
On to `CCn1c(-c2nonc2N)nc2c(C#CC(C)(C)O)nc(OC[C@@H](N)c3ccccc3)cc21`, for which the inhibition in experiment [1] was 38.2%; in experiment [2], 85.2%; in experiment [3] it was 61.2%; in [4], 91.1%; in [5] it was 48.4%; in experiment [6], 87.2%. Further, the inhibition in [7] is -1.09%; in experiment [8], -0.69%; in experiment [9], -0.18%; in experiment [10], 16.6%; in experiment [11] it was 12%; in experiment [12], 48.2%. The inhibition was 11.1% in experiment [13]; 48.5% in [14]; -5.71% in experiment [15]; 8.99% in experiment [16]; 1.92% in experiment [17]; 19.7% in experiment [18]. The inhibition in experiment [19] stood at 5.44%; in [20], 36%.
On to `COc1cc2ncn(-c3cc(OCc4ccccc4C(F)(F)F)c(C(N)=O)s3)c2cc1OC`, for which the inhibition in experiment [1] is -2.43%; in experiment [2], -2.44%; in experiment [3], -2.6%; in [4], -2.54%; in [5] it was -3.14%; in [6], -1.66%. Moreover, the inhibition is 0.88% in experiment [7]; 0.91% in experiment [8]; 9.69% in experiment [9]; 6.72% in experiment [10]; -5.9% in experiment [11]; -3.27% in experiment [12]. For the same compound, the inhibition was -0.23% in experiment [13]; -0.14% in [14]; 1.71% in experiment [15]; 1.02% in experiment [16]; 2.52% in experiment [17]; 5.14% in experiment [18]. In addition, the inhibition in experiment [19] was found to be 1.44%; in experiment [20], 3.22%.
Regarding `CCN1CCC(CC(=O)Nc2n[nH]c3nc(-c4cccs4)c(Br)cc23)CC1`, the inhibition in experiment [1] was -2.05%; in experiment [2], -0.11%; in experiment [3] it was -3.94%; in experiment [4], -1.99%; in experiment [5] it was -2.82%; in experiment [6], 2.59%. The inhibition in experiment [7] is -0.66%; in experiment [8] it was -2.54%; in experiment [9], -7.57%; in experiment [10] it was -4.43%; in [11] it was -1%; in [12], -0.59%. The inhibition was 0.24% in [13]; 0.47% in experiment [14]; -2.28% in experiment [15]; 0.61% in experiment [16]; -2.08% in experiment [17]; -1.67% in experiment [18]. Moreover, the results for the inhibition in experiment [19] and in experiment [20] were -1.91% and 0.59%, respectively.
In the case of `Cn1cc(C=C2C(=O)Nc3cccnc32)c2ccccc21`, the inhibition in experiment [1] was found to be 0.73%; in [2], 0.22%; in experiment [3] it was 1.08%; in experiment [4], 1.6%; in experiment [5] it was 1.15%; in experiment [6], 0.99%. Also, the inhibition is -1.62% in experiment [7]; 6.18% in experiment [8]; 3.02% in experiment [9]; 10.6% in experiment [10]; 0.96% in experiment [11]; 0.55% in experiment [12]. Besides, the inhibition in experiment [13] was 1.17%; in experiment [14], 0.99%; in experiment [15], 2.12%; in experiment [16] it was 3.29%; in experiment [17], 2.56%; in experiment [18], 10.1%. In addition, the inhibition in [19] was 1.61%; in experiment [20] it was 3.78%.
